Compound activity deposited in PubChem BioAssay by Broad Institute.
Most compounds without a hit are left out; they make up all but 1.2% or so of the library.
RAD52 inh – blocks human RAD52 DNA annealing | AID 651710 | P43351 | recombinant RAD52 DNA annealing, FRET fluorescence | inhibition, % at 18.7 µM | 360,000 compounds, 0.46% hits;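 active = every replicate showing at least 50% inhibition; inconclusive = mean inhibition at least 50% but not in every replicate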
AF4-AF9 inh – blocks AF4 peptide binding to human AF9; AlphaScreen, biotin-AF4 peptide binding to FLAG-AF9; inhibition, % at 10 µM; 350,000 compounds, 0.47% hits; AID 651704;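 active = every replicate reaching a set inhibition limit, whatever the replicate mean, cut at about 25% in these data; inconclusive = mean inhibition reaches that limit but some replicates miss it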;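 note: 0% = plate neutral control median and 100% = total signal loss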
CASP6 VEID inh – caspase-6 (human) enzyme inhibition. P55212. purified caspase-6, Z-VEID-R110 cleavage fluorescence. inhibition, % at 12.5 µM. 350,000 compounds, 0.53% hits;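 active = mean inhibition across replicates at least about 35%, with every replicate also reaching that limit, limit read from the data; inconclusive = only one of the two criteria met; inactive = neither criterion met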;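 note: 0% = median of neutral control wells and 100% = no fluorescence left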
Target sequence (P55212 24-179 limits assumed): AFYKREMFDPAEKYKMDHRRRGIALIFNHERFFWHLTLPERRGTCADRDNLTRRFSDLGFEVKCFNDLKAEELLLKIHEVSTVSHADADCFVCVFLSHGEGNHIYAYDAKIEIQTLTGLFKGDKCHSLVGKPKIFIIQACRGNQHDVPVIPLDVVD
Target sequence (P55212 194-293 limits assumed): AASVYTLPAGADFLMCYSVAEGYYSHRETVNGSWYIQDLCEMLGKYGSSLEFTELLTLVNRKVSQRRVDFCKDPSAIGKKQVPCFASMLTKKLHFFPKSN
RAD54 inh – inhibitors of human RAD54 branch migration; AID 602329; inhibition, % at 10.4 µM; Q92698; 360,000 compounds, 0.14% hits; RAD54 Holliday junction branch migration, FAM/BHQ fluorescence;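 active = mean normalized replicate activity at least 40 and at least half of replicates scoring 40 or more; inconclusive = only one of the two criteria met; inactive = mean below 40 and under half of replicates reaching 40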;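 note: 0% = median of neutral control wells and 100% = median of positive control wells; inhibitors cause a drop in the FAM fluorescence signal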
N-glyco inh – N-linked glycosylation inhibition; D54 ERlucT glycosylation luciferase reporter, 24 h; percent of 100 nM tunicamycin response; reporter increase, % at 12.5 µM; 360,000 compounds, 0.23% hits;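 active = mean luciferase reporter signal, scaled so untreated is 0 and the glycosylation-blocking control 100, at or above a set limit in every replicate; inconclusive = mean reaches the limit but not every replicate does; inactive = mean below the limit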;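 note: luciferase carries N-glycosylation sites so blocking glycosylation raises the light; 0% = median of neutral control wells and 100% = median of 100 nM tunicamycin wells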
An asterisk follows results filed as active; i = inactive; ? = inconclusive; · = not tested or not shown.

SMILES | RAD52 inh | AF4-AF9 inh | CASP6 VEID inh | RAD54 inh | N-glyco inh
O=C(/C=C/Sc1ccc(C(F)(F)F)cn1)c1ccccc1 | -20 | · | 2 | 2 | 37*
CN(C)CC#Cc1ccc([C@H]2[C@H]3CN(C(=O)CN(C)C)CCCCN3[C@H]2CO)cc1 | 57* | 0 | 5 | -18 | ·
Cc1nnc(SCC(=O)N(C)C2CCCCC2)n1C | -12 | -2 | 55* | 8 | 2
Cc1cccc(N2NC(=O)/C(=C/c3ccc(-c4ccc(Cl)c(C(=O)O)c4)o3)C2=O)c1 | -6 | -2 | 52* | · | -1
COc1ccc(NC(=O)N(C)C[C@H]2OCCCC[C@H](C)Oc3ccc(NS(=O)(=O)c4ccc(Cl)cc4)cc3C(=O)N([C@@H](C)CO)C[C@@H]2C)cc1 | -1 | 4 | 3 | -5 | ·
O=S(=O)(c1ccc(F)cc1)N1CCCCN2[C@H](C1)[C@@H](c1ccc(-c3ccccc3F)cc1)[C@@H]2CO | 16 | -6 | -2 | 3 | ·
CCc1ccc([C@@H]2CC=C(C(=O)O)[C@H](c3ccc(C(C)(C)C)cc3)N2S(=O)(=O)c2ccc(C)cc2)cc1 | -10 | 0 | 45* | -1 | -6
CC(=O)Oc1cc2c3c(c1)/C(=C1/SC(=S)NC1=O)C(=O)N3C(C)(C)C=C2C | -6 | 30* | 0 | · | 1
Cn1c(N)c(C(=O)Nc2cccc(Cl)c2)c(=O)n(C)c1=O | -16 | 2 | -2 | 7 | 4
CCCOc1ccc(/C=C/c2[nH]c(=O)[nH]c(=O)c2[N+](=O)[O-])cc1OCC | -478 | -15 | 0 | · | 2
COc1cccc(-c2ccc([C@@H]3[C@@H](CO)N4C(=O)CN(C(=O)C5CC5)C[C@H]34)cc2)c1 | -2 | 4 | 0 | · | ·
Cc1ccc(C(=O)O)cc1-c1ccc(C=C2C(=O)c3ccccc3C2=O)o1 | -26 | 0 | 37* | · | 1
Cc1ccc(-c2cnc3c(c2)C(=O)N([C@@H](C)CO)C[C@H](C)[C@@H](CN(C)C(=O)c2ccc(F)cc2)O3)cc1 | 23 | -1 | 0 | -11 | ·
CCN1CCN(C(CNS(=O)(=O)c2ccc(Br)cc2)c2cccnc2)CC1 (centres undefined) | 8 | 1 | -14 | -6 | 0
Cc1ccc(S(=O)(=O)Nc2ccc3c(c2)C(=O)N([C@H](C)CO)C[C@@H](C)[C@@H](CN(C)CC2CCCCC2)OCCCC[C@@H](C)O3)cc1 | 39 | 24 | 2 | 2 | ·
CC=Cc1ccc2n(c1=O)C[C@@H]1[C@@H](CO)[C@H](C(=O)NC3CCC3)N(Cc3ccncc3)[C@H]21 (mixture of isomers) | -22 | -4 | 2 | · | ·
COc1ccc(C2=Nn3c(nnc3-c3ccc(OC)cc3)SC2)cc1 | · | · | · | 5 | 29*
CC=Cc1ccc2n(c1=O)C[C@@H]1[C@@H](CO)[C@H](C(=O)N(C)C)N(CC3CC3)[C@H]21 (mixture of isomers) | -9 | -1 | 1 | -11 | ·
Cc1cccc(N(C(=O)CNC(=O)c2ccco2)C(C(=O)NC2CCCCC2)c2cccnc2)c1 (centres undefined) | -2 | -16 | -4 | -11 | 1
COc1ccc(S(=O)(=O)N2CCC3(CC2)CN(Cc2ccccc2OC)[C@@H](CO)c2[nH]c4cc(OC)ccc4c23)cc1 | 52* | -3 | -3 | · | ·
CCN(CC)c1ccc(/C=C/c2cccc[n+]2C)c(OC)c1 | i | 10 | -68 | -333 | 28*
CC=Cc1ccc2n(c1=O)C[C@H]1[C@H](CO)[C@@H](C(=O)NC3CCCCC3)N(C(=O)C3CC3)[C@@H]21 (mixture of isomers) | -10 | 0 | -3 | 7 | ·
CO[C@@H]1CN(C)C(=O)c2cc(NC(=O)Nc3cc(Cl)cc(Cl)c3)ccc2OC[C@H](C)NC[C@H]1C | 57* | · | · | · | ·
NC(=O)C1CCN(C2=C(NS(=O)(=O)c3ccccc3)C(=O)c3ccccc3C2=O)CC1 | -11 | 13 | 9 | · | 5
Cc1ccccc1S(=O)(=O)N1C[C@@H](O)COC[C@H]2O[C@H](CC(=O)NCCc3ccccc3)CC[C@@H]21 | 72* | 14 | -53 | -23 | ·
Nc1ccc(Nc2nc(-c3ccncc3)cs2)cc1 | -9 | 5 | -1 | -12 | -10
O=C(N[C@@H]1CC[C@H](CCNC(=O)C2CCC2)O[C@H]1CO)c1ccccn1 | 9 | 0 | -5 | -8 | ·
C[C@@H]1CCCCO[C@H](CN(C)Cc2ccc3c(c2)OCO3)[C@H](C)CN([C@H](C)CO)C(=O)c2cc(NC(=O)Nc3ccc(F)cc3)ccc2O1 | 14 | 11 | -2 | -2 | ·
Cc1ccc(CN2CCN(CC(=O)N3CCC(C(N)=O)CC3)C2=O)cc1 | 3 | 41* | 1 | -24 | 1
